According to PubChem BioAssay AID2289 (National Center for Advancing Translational Sciences (NCATS), 2010):
About 3,300 (0.97%) of roughly 340,000 compounds were called active. Another 9% or so got no clear call; they are omitted. The call rests on the fitted dose curve; in most records, active means well fitted inhibition curve with a large enough effect; inconclusive means small, poorly fitted or top-dose-only effect, or effect the other way; inactive means flat fitted curve, though single readings scatter. The list shows a part of the results.

Experiment: qHTS Assay for Modulators of miRNAs and/or Inhibitors of miR-21; further: nearly all actives have a fitted effect of over 55% in size
Conditions: HeLa miR-21-FLuc reporter, luciferase luminescence, 48 h; actives lower the signal
Summary of the method: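 HeLa cells endogenously expressing miR-21, stably carrying CMV-driven firefly luciferase with a downstream miR-21 binding site, 2000 cells/well. Titrations up to approximately 40 uM, 48 hours; luciferase luminescence read.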
Potency means the concentration at half of the fitted maximal effect.

Potency, active:
COc1cc(NC(=O)c2ccccc2Cl)ccc1NC(=O)c1ccco1 2.93 µM
Cc1ccc(-c2nn(-c3ccccc3)cc2CO)o1 1.47 µM
Cc1cc(N)n2ncc(-c3ccc(F)cc3)c2n1 4.65 µM
O=C(NC12CC3CC(CC(C3)C1)C2)N1CCN(C(=O)c2ccco2)CC1 16.5 µM
Clc1ccc(Cc2nnc(-c3cccs3)o2)cc1 18.5 µM
Cc1ccc2nc(N3C(=O)C(O)=C(C(=O)c4ccco4)C3c3cccs3)sc2c1 (configuration not stated) 5.21 µM
c1ccc(-c2cnc(-c3cccnc3)o2)cc1 13.1 µM
CCCn1nnc(NC(=O)c2ccc3ccccc3c2)n1 4.14 µM
Cc1cc(C)n2nc(SCCOc3ccccc3F)nc2n1 11.7 µM
Clc1ccc(Cc2nnc(-c3ccccc3Br)o2)cc1 16.5 µM
CN1CCN(c2nc(-c3cc4ccccc4o3)cs2)CC1 5.21 µM
O=C(CSc1ccc(-c2ccccc2)nn1)Nc1ccc2c(c1)OCCO2 8.26 µM
COc1ccc(Cl)cc1-c1nc(-c2ccc(NC(=O)c3cccs3)cc2)no1 7.36 µM
Cc1ccc(S(=O)(=O)/N=C(/NNC(=O)c2cccc(Cl)c2)c2ccccc2)cc1 1.85 µM
O=C(OC1CCCCC1)c1cc2ccccc2oc1=O 16.5 µM
COc1ccccc1CCCNC(=O)C1CCC(=O)N(Cc2ccccc2F)C1 (configuration not stated) 14.7 µM
COc1ccc(NC(=O)c2cc3ccccc3o/c2=N\NS(=O)(=O)c2ccc(C)cc2)cc1 3.29 µM
Cc1cc(N)n2ncc(-c3ccccc3)c2n1 3.29 µM
COCCN1CCN(C(=O)c2cc(COc3cc(C)ccc3C)on2)CC1 11.7 µM
COc1ccccc1OCCCn1c(=O)sc2ccccc21 9.27 µM
O=C(O)c1ccc(N/N=C/c2ccc(-c3ccccc3Cl)o2)cc1 0.293 µM
COc1ccc2nc(SCC(=O)C(C)(C)C)[nH]c2c1 6.56 µM
Cc1cccc(-c2nsc(SCC(=O)Nc3ccc4c(c3)OCO4)n2)c1 13.1 µM
COc1ccc(/C(N)=N/OC(=O)C2CCCCC2)cc1 4.65 µM
Clc1ccc(-c2cnc(Oc3ccccc3)nc2)cc1 2.07 µM
c1cnc2c(SCc3ccc(-c4nnco4)cc3)cccc2c1 13.1 µM
COc1ccc(NC(=O)c2cc3ccccc3o2)c(OC)c1 0.585 µM
O=c1cc(CNc2ccc(Br)cc2)nc2sccn12 18.5 µM
Cc1ccc(OCC(=O)Nc2ccc(F)cc2)c([N+](=O)[O-])n1 7.36 µM
Cc1ccc2nc(-c3ccc(NC(=O)C(C)N4C(=O)c5ccccc5C4=O)cc3)sc2c1 (configuration not stated) 1.17 µM
COc1cc(C2Nc3ccccc3C(=O)N2c2ccc(Cl)cc2)c(Cl)cc1OCC(=O)O (configuration not stated) 2.33 µM
CCC(=O)c1ccc(OCc2ccc(C(=O)OC)cc2)cc1 0.261 µM
CCNc1nc(N)nc(Oc2ccc(C(=O)OC)cc2)n1 8.26 µM
CC(C)(C)c1ccc(SCCc2cccnc2)cc1 8.26 µM
CC1=C(C)CC(C(=O)NCC(=O)c2ccccc2)C(C(=O)O)C1 (configuration not stated) 4.14 µM
COc1ccc(C(=O)NCCc2c[nH]c3ccccc23)cc1 3.29 µM
Cc1ccc(SCC(=O)Nc2ccc3c(c2)OCCO3)cc1 1.65 µM
Cc1ccc2nc(/C=C/c3cccc(F)c3)ccc2c1 0.521 µM
Cc1csc(Nc2ccc(Cl)cc2)n1 10.4 µM
Clc1ccc(CSc2nnc3ccccn23)c(Cl)c1 16.5 µM
O=C(c1cc2ccccc2oc1=O)N1CCOCC1 16.5 µM
Cc1ccc2c(CSc3nnc4ccccn34)cc(=O)oc2c1C 13.1 µM
CC(C)(C)c1ccc(SCCc2ccccn2)cc1 6.56 µM
Nc1nc(-c2cc3ccccc3o2)cs1 2.33 µM
O=C(NN/C(=N/S(=O)(=O)c1ccc(Cl)cc1)c1ccccc1)c1cccc(Cl)c1 2.07 µM
N=c1oc2ccccc2cc1C(=O)Nc1cccc(F)c1 0.165 µM
COc1ccc(COc2ccc3ccc(=O)oc3c2)cc1 2.93 µM
O=C(Nc1nc2ccsc2c(=O)s1)c1ccc(F)cc1 0.414 µM
O=C1/C(=C/c2cccs2)CCC/C1=C\c1cccs1 1.65 µM
CCc1cc(C(=O)NNC(=S)Nc2cccc(C)c2)cs1 4.14 µM
c1ccc(SCc2nc(-c3ccccn3)no2)cc1 2.82 µM
CC(=O)Oc1ccc(-c2csc(Nc3cccc(C)n3)n2)cc1 1.47 µM
CCc1cc(C(=O)Nc2ccc(C)cc2Br)cs1 1.04 µM
Nc1ccccc1C(=O)NNC1=C(C(=O)C(F)(F)F)CCC1 5.21 µM
Cc1nc(-c2ccc3c(c2)CCC(=O)N3)cs1 14.7 µM
COc1ccc(-c2csc(N=C(N)N)n2)cc1 8.26 µM
CC(=O)N(c1nnc(-c2cccc(C)c2)s1)C1CCCC1 8.26 µM
COc1cccc(/C(C)=N/N=C(\C)c2cccc(OC)c2)c1 4.14 µM
NC(=O)c1ccsc1NC(=O)c1coc2ccccc2c1=O 1.17 µM
Nc1ccc(N=Nc2ccccc2Cl)c(N)n1 2.07 µM
CC(=O)c1ccc(NC(=O)c2ncn(-c3ccccc3)n2)cc1 5.85 µM
Cc1ccc2nc(-c3ccc(NC(=O)CN4C(=O)c5ccccc5C4=O)cc3)sc2c1 1.65 µM
Cc1cc(C)n2nc(SCCOc3ccccc3)nc2n1 7.36 µM
Cc1ccc(Cn2nnc3c(=O)[nH]c(C4CCCN(S(=O)(=O)c5ccccc5)C4)nc32)cc1 (configuration not stated) 18.5 µM
Cc1cccc(NC(=O)Cc2noc3ccccc23)c1 5.85 µM
Cc1ccc(-c2nnc(-c3cccnc3)o2)cc1 4.65 µM
CCOC(=O)CSc1nc2cc3c(cc2cc1C#N)OCCO3 0.147 µM
CCOC(=O)N/N=C/C(Cl)=C/c1ccccc1 10.4 µM
O=C(Nc1ccc(-c2nc3ccccc3s2)c(O)c1)C1=COCCO1 0.261 µM
Cc1ccc(NC(=O)c2cnc3ccccc3n2)cc1C 1.31 µM
Cc1nnc(OCc2nc3ccccc3n2C)c2ccccc12 16.5 µM
Cc1nonc1C1CCCN1C(=O)c1cc(COc2ccc(F)cc2F)on1 (configuration not stated) 4.14 µM
Fc1ccc(/C=N/Nc2ncnc3nc[nH]c23)cc1F 4.14 µM
CCOc1ccc2c(c1)c(N=Nc1cccc(C(=O)O)c1)c(O)n2C 6.56 µM
CCCn1cnc2cc(NCc3ccc(Br)cc3)ccc21 7.36 µM
Oc1ccc(-c2csc(NCc3ccco3)n2)cc1 4.65 µM
COc1ccc(OCC(=O)Nc2ccc(-c3nc4cc(Cl)ccc4o3)cc2)cc1 2.93 µM
Cc1cc(C)n2nc(-c3ccc(Cl)cc3)cc2n1 1.17 µM
Cc1ccc(C(=O)Cn2nnc3ccccc32)cc1 2.33 µM
CC(C)c1ccc(NC(=O)C2=NNC(=O)CC2)cc1 2.33 µM
Cc1ccc(C(=O)NC(=S)NCC2CCCO2)cc1Br (configuration not stated) 8.26 µM
CNC(=O)c1ccc(-c2nc(-c3ccccc3)cs2)cc1 3.29 µM
CC(=O)c1c(C)[nH]c(C(=O)Nc2ccc(Cl)cc2F)c1C 2.07 µM
Cc1ccc(/C=N/Nc2ccc(Cl)c(C(=O)O)c2)s1 0.165 µM
Cc1ccc(CNC(=O)Nc2ccccc2)c(C)c1 1.65 µM
Cc1nc2cc(NC(=O)Nc3cccc4ccccc34)ccc2n1C 2.93 µM
CCCNc1ccc(C(=O)OCC)cc1[N+](=O)[O-] 16.5 µM
COc1ccc2oc(C(=O)NC3CCCCC3)c(C)c2c1 2.93 µM
COc1ccc(-c2c(C)nn(-c3ccccc3)c2N)cc1 5.21 µM
Cc1nn(C(=O)c2cccs2)c(N)c1-c1ccccc1 5.21 µM
Cc1cc(NC(=O)CSc2nc3c(cc2C#N)CCCC3)no1 1.47 µM
Cc1nc(NC(=S)NC(=O)c2cccs2)ccc1Br 14.7 µM
CC(C)(C)n1cnc2cc(NC(=O)c3cccs3)ccc21 1.65 µM
CNC(=O)c1ccc(NC(=O)/C=C/c2cccc(F)c2)cc1 10.4 µM
CCOC(=O)c1c(C)[nH]c(N=Nc2ccc(OC)cc2)c1C 2.93 µM
COc1ccccc1NC(CC(=O)c1ccccc1)C(=O)OCC(=O)c1ccc(C)cc1 (configuration not stated) 1.47 µM
CCN(CC)C(=O)c1cc(-c2ccccc2OC)on1 13.1 µM
CC(=O)Nc1ccc(-c2csc(NCc3ccco3)n2)cc1 4.14 µM
COc1cccc(N=Nc2c(N)[nH][nH]c2=O)c1 7.36 µM
Cc1ccccc1-c1nnc(SCc2ccccc2)o1 5.21 µM
CNC(=O)c1c(NC(=O)c2nc3ccccc3s2)sc2c1CCC2 1.31 µM
COc1ccc(/C=C/C(=O)N(C)C2CCCCC2)cc1Br 9.27 µM
CC1CCCC(C)N1C(=O)c1cc(-c2cccs2)on1 (configuration not stated) 16.5 µM
O=C(Nc1ccc(CN2CCCCC2)cc1)Nc1ccccc1Cl 16.5 µM
O=C(c1cc(-c2cccc(Cl)c2)on1)N1CCCC1 3.69 µM
NC(=O)Nc1ccccc1C(=O)NCCc1ccccc1 5.85 µM
Cc1ccc2nc(-c3ccc(NS(=O)(=O)c4ccc(F)cc4)cc3)sc2c1 6.56 µM
